Assay outcomes from PubChem.
HPGD inh: HPGD (human) dehydrogenase inhibition. P15428. purified HPGD, NADH fluorescence kinetic, PGE2 substrate. Potency, µM, for inactives: at the top dose activity change, negative = inhibition, most hits filed as inhibitors. 150,000 tested, 4.3% active
Target sequence (P15428 whole entry, looked up): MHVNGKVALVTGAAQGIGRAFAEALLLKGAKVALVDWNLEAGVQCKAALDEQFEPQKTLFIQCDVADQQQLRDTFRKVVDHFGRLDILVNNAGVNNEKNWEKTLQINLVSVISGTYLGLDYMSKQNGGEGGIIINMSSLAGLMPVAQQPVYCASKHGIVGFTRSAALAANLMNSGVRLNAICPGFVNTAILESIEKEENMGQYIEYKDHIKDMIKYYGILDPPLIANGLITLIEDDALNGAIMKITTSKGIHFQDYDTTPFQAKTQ
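NADH formation kinetics: reaction with 30 uM PGE2 and 1 mM NAD+ (final), 20 nM enzyme, Tris-HCl pH 8 with Tween 20, after 15 min compound preincubation at room temperature. Fluorescence change, last versus first of five reads.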
Lamin A splicing: LMNA splicing modulation | HeLa LMNA splicing GFP/RFP minigene ratio, 48 h | Potency, µM (doses to about 46.1 µM), for inactives: top-dose ratio change, negative = inhibition, most hits filed as inhibitors | 200,000 tested, 0.01% active; active = well fitted inhibition curve with a large enough effect in the signal ratio, with a control signal flat, not every such curve was filed as active; inconclusive = small, poorly fitted or top-dose-only effect, or effect the other way, or a change in a side signal; the % refers to the signal ratio
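S3 HeLa cells stably expressing lamin A-EGFP splicing minigene plus DsRed2, 600 cells/well, 48 h compound exposure at 37C. Laser-scanning cytometry; analysed as GFP (500-530 nm)/RFP (575-640 nm) total intensity ratio; 0.5% DMSO vehicle.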
ALDH1A1 inh: inhibitors of human aldehyde dehydrogenase 1A1. Potency, µM (doses to about 75.3 µM), inactives show at the top dose activity, negative = inhibition, actives largely listed as inhibitors. 220,000 tested, 7.3% active. Purified ALDH1A1, NADH fluorescence, propionaldehyde substrate;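 note: plate controls were no enzyme wells and a reference inhibitor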
Target sequence (P00352 whole entry, looked up): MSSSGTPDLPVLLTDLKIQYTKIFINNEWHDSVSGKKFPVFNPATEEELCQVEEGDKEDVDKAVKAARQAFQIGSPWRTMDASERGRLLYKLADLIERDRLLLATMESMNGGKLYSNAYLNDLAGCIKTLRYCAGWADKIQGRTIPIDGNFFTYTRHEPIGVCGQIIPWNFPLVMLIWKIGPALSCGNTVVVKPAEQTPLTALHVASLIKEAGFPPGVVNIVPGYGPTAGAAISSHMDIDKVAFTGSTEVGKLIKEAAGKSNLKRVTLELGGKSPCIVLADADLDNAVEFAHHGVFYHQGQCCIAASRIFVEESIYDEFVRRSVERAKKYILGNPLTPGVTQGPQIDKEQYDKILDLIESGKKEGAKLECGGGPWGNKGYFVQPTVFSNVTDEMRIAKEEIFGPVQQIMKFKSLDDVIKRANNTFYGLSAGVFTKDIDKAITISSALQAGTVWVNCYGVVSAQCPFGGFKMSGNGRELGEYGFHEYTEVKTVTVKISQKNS
KinaseGlo FLuc: counter-screen: inhibitors of Kinase-Glo firefly luciferase. Q27757. Kinase-Glo luciferase, ATP luminescence, 8 min. Potency, µM (highest dose often 38.3 µM), for inactives: at the highest dose activity change, negative = inhibition, actives largely listed as inhibitors. 200,000 tested, 0.28% active; active = well fitted curve in the direction sought with a large enough effect; inconclusive = small, poorly fitted or top-dose-only effect, or another doubt; inactive = no such curve, though single readings can be large; an effect the other way counts as inactive or inconclusive; note: nearly all actives have a fitted effect of over 60% in size
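Compound is pinned into ATP-containing buffer (10 uM ATP, imidazole pH 7.2, 7 mM MgCl2). Kinase-Glo luciferase reagent is then added. Light output is recorded following an 8-min room-temperature incubation.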
IMPase Li cell: cell-permeable IMPase inhibitors with lithium potentiation; 210,000 tested, 0.35% active; Potency, µM (series often up to 59.4 µM), for inactives: at the top dose activity, negative = IMPase inhibition, usual class: inhibitors; CHO-M1 cells, IP1 TR-FRET (IP-One), carbachol + lithium; active = well fitted curve in the direction sought with a large enough effect; inconclusive = small, poorly fitted or top-dose-only effect, or another doubt; inactive = no such curve, though single readings can be large; an effect the other way counts as inactive or inconclusive;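 note: IP1 builds up when IMPase is blocked and the TR-FRET signal falls; plate controls were basal vehicle for no effect and high inhibitor control for full effect; nearly all actives have a fitted effect of over 50% in size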
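Steps: plate 2000 CHO-M1 cells per well and culture 16–30 h; add compound and lithium; incubate 30 min, 37C; add d2-IP1 tracer and Eu cryptate anti-IP1 antibody in lysis buffer; read after 10 min at room temperature.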
Active calls of the source: *; ? = inconclusive; · = not tested or not shown; [ ] = dose if it differs, or a comment. Shown are actives, neighbours in structure and some others; about 9% of the full set was active somewhere. Unless noted, calls come from the whole dose curve; as a rule, active = well fitted inhibition curve with a large enough effect (not every such curve was filed as active); inconclusive = small, poorly fitted or top-dose-only effect, or another doubt; inactive = no such curve, though single readings can be large or run the other way. Unless noted, % is set by controls: 0 for no effect and ±100 for the full control effect; potency is the fitted concentration of half-maximal effect.

SMILES | HPGD inh | Lamin A splicing | ALDH1A1 inh | KinaseGlo FLuc | IMPase Li cell
CCN1C(=O)CC(C(=O)Nc2ccc(F)cc2)SC1=Nc1cccc(OC)c1 (stereo not given) | -3% | -30% | 10µM* | -1% | 6%[38.3 µM]
CC1CCCCN1C(=O)c1ccc(COc2ccc([N+](=O)[O-])cc2)o1 (stereo not given) | 22µM* | ? | 14µM* | 2% | 14%
C=CCn1c(=O)/c(=C2/Sc3cc(OC)ccc3N2C)s/c1=C1\C(=O)N(CC)C(=S)N1C | · | 19%[46 µM] | -3% | -15% | 27%
CCOC(=O)NC(=O)/C(C#N)=N/Nc1ccc(F)cc1 | -27% | 1% | -5% | -1% | 33%[38.3 µM]
COc1ccccc1N(CC(=O)Nc1cccnc1)S(=O)(=O)c1ccccc1 | 14µM* | 7% | ? | -5% | 9%[38.3 µM]
O=C1CCCc2c1cc(C(=O)O)c(=O)n2-c1ccccc1 | · | ? | 1% | 0% | 2%
COc1cccc(CNC(=O)CCC2CCCN(C(=O)c3cc(C)on3)C2)c1 (stereo not given) | · | · | 2% | 1% | 4%
Cc1cc(C)c2cc(CN(CC3CCCO3)C(=S)NCc3ccco3)c(=O)[nH]c2c1 (stereo not given) | · | ? | 16µM* | -5% | 12%
Cc1c(/C=N/NC(=O)c2ccccc2O)c2ccccn2c1C(=O)c1ccc(F)cc1 | 28µM* | ? | -10% | -4% | 1%
CCOC(=O)c1c(C)[nH]c(C)c1C(=O)CSc1nc2ccccc2c(=O)n1-c1ccccc1C | -8% | -7% | 20µM* | -2% | 13%
CCOc1ccc(NC(=S)NNc2ccnc3cc(Cl)ccc23)cc1 | · | ? | 3.2µM* | -2% | 13%
CCC(C)(C)NC(=O)C(c1ccccn1)N(C(=O)c1csnn1)c1ccc(C)c(C)c1 (stereo not given) | · | · | -6% | -2% | -7%
O=C(O)C1CC(=O)N(c2ccc(OCc3ccc(Cl)cc3Cl)cc2)C1 (stereo not given) | 14µM* | 1% | 1% | 20% | 20%[38.3 µM]
O=C(c1ccccc1)c1c[nH]c(C(=O)C(Cl)(Cl)Cl)c1 | · | 6%[46 µM] | 3.5µM* | 0% | -1%
CCOc1ccc(-n2c(SCC(=O)Nc3ccc4c(c3)OCCO4)nc3c([nH]c4ccccc43)c2=O)cc1 | · | 9%[46 µM] | · | · | ·
CC(C)(C)C(=O)NC(=S)Nc1sc2c(c1C#N)CCCCC2 | -22% | -8% | 22µM* | 1% | -14%
Cc1ccc(C(=O)NCc2nnc(SCC(=O)Nc3sc4c(c3C#N)CCCC4)n2C)cc1 | -33% | 9% | 14µM* | 3% | 1%[38.3 µM]
COc1ccc(CN2C(=O)NC3(CCOc4ccccc43)C2=O)cc1F (stereo not given) | -4% | -19% | -14% | 4% | -2%
Cc1ccc(S(=O)(=O)N(C(=O)c2ccncc2)c2ccc(OC(=O)c3ccncc3)cc2)c(C)c1 | 28µM* | -7% | -1% | -3% | -2%
CN(C)S(=O)(=O)c1ccc(/C(O)=C2/C(=O)C(=O)N(Cc3cccnc3)C2c2ccncc2)cc1 (stereo not given) | -13% | 4% | 14µM* | -1% | 0%[38.3 µM]
CCOC(=O)CCNC(=O)N1CCN(S(=O)(=O)c2ccc3c(ccn3C)c2)CC1 | · | 12%[46 µM] | · | · | ·
O=C(NCc1ccc(Cl)cc1)c1ccccc1Oc1ccccc1 | 10µM* | 7% | ? | -3% | 19%[38.3 µM]
CCOc1cccc(C(=O)NC(=S)Nc2ccc(N3CCCC3)cc2)c1 | -6% | -7% | 7.1µM* | -1% | 4%
CCOC(=O)c1ccc(-n2c(CN3CCN(CCO)CC3)nc3ccc([N+](=O)[O-])cc3c2=O)cc1 | · | -7%[46 µM] | ? | -2% | 1%
CCOc1ccccc1N1C(=O)CC(Sc2ncccc2C(=O)O)C1=O (stereo not given) | -7% | -8% | 17% | 0% | 5%
SMILES | HPGD inh | Lamin A splicing | ALDH1A1 inh | KinaseGlo FLuc | IMPase Li cell
Cc1ccc(CNC(=O)C2CCN(Cc3nc(-c4cccc(Br)c4)oc3C)CC2)cc1 | · | -2%[46 µM] | · | · | ·
Cc1ccc(-c2ccc(/C=N/N3C(=O)C4C5C=CC(CC5)C4C3=O)o2)c([N+](=O)[O-])c1 (stereo not given) | 16µM* | -20% | 0.89µM* | 0% | 41%[38.3 µM]
CCC(C(=O)N1CCN(c2ccccc2OC)CC1)c1ccccc1 (stereo not given) | -8% | ? | 40µM* | -1% | 13%
C/C(=N\NC(=O)C(C)Nc1cccc(Cl)c1)c1ccc([N+](=O)[O-])cc1 (stereo not given) | -3% | 12% | 2% | -1% | -3%
COc1cccc(S(=O)(=O)Nc2ccc(C(=O)N3CCCCCC3)cc2)c1 | · | · | 22µM* | · | ·
O=C(NCCc1ccc(Cl)cc1)c1nc(-c2cccc(F)c2)n2c1CCCCC2 | · | -19%[46 µM] | · | · | ·
CC1CCN(c2cc3c(cc2F)c(=O)c(S(=O)(=O)c2ccc(Cl)cc2)cn3C)CC1 | · | 17%[46 µM] | · | · | ·
CN(/C=C/C(=C/C=[N+](C)c1ccccc1)OCCCS(=O)(=O)[O-])c1ccccc1 | · | -2%[46 µM] | · | 2% | 1%
COc1ccc(C(=O)N2CCCCC2)cc1S(=O)(=O)Nc1ccccc1 | -10% | 2% | ? | -3% | -7%[38.3 µM]
COc1cc(OC)c(NC2(c3ccccc3)C(=O)c3ccccc3C2=O)cc1Cl | · | 13%[46 µM] | · | · | ·
CC(C)CO/N=C1/C[C@@H](O)[C@@H](O)[C@@H]2[C@H]3C(=O)N(c4ccc(F)cc4F)C(=O)[C@@H]3CC[C@@H]12 | · | · | -3%[13.5 µM] | · | ·
O=c1[nH]nc(SCCS(=O)(=O)c2ccc(F)cc2)n1-c1ccccc1 | · | · | 2.8µM* | · | ·
Cc1nc(NCCO)c2nnn(Cc3ccccc3F)c2n1 | 2% | -3% | ? | 2% | -8%
COCCN1CN(S(=O)(=O)c2ccc(Cl)cc2)c2nc3ccccc3nc21 | -8% | 12% | 24µM* | 0% | 1%[38.3 µM]
Cc1ccccc1OCCC(=O)OCC(=O)Nc1cc(S(=O)(=O)N2CCOCC2)ccc1Cl | · | -5%[46 µM] | 2.5µM* | -1% | 10%
Cn1c(C(=O)N2CCCC(C(=O)NCc3ccc4c(c3)OCO4)C2)cc2sccc21 (stereo not given) | -11% | -18% | 3.5µM* | 1% | -6%[38.3 µM]
CCn1c(CCc2ccccc2)n[nH]c1=S | · | · | 8% | -2% | 6%
O=C(CSc1nnc(-c2c[nH]c3ccccc23)o1)N1c2ccccc2CCc2ccccc21 | -21% | ? | 3.5µM* | 2% | 8%[38.3 µM]
C/C=N/NC(=O)c1cc(Br)ccc1O | -17% | -21% | 12% | 2% | -1%
Nc1nc(Cl)nc2c1ncn2[C@@H]1O[C@H](CO)[C@H](O)[C@H]1O | -8% | ? | -6% | -2% | -7%
COc1ccc(NS(=O)(=O)c2cc(C)ccc2NC(=O)c2cc(C)oc2C)cc1 | -18% | ? | 7.9µM* | 0% | 37%[38.3 µM]
COc1ccc2c(c1)C(=O)c1ccccc1CO2 | 35µM* | 20% | 4µM* | -24% | 28%[38.3 µM]
Cc1ccc(-n2ncc3c(NCc4ccccc4)ncnc32)cc1C | · | -7%[46 µM] | · | · | ·
COc1cccc(CNC(=O)C(=O)NCC2CCCO2)c1 (stereo not given) | -4% | -6% | -10% | 0% | 1%
O=C1NCCCN1Cc1ccc(F)cc1 | -14% | 1% | 2% | 0% | 16%[38.3 µM]
